Results filed as inconclusive are left out. Active and inactive are the calls of the source. Unless noted, the call rests on the fitted dose curve; in most records, active means well fitted curve in the direction sought with a large enough effect in the repeat runs; inconclusive means weak or mixed curves; inactive means no such curve, though single readings can be large; an effect the other way counts as inactive or inconclusive.
Legend:
[1] = target: Luciferin 4-monooxygenase (Photinus pyralis) (UniProt P08659); experiment: qHTS assay to identify small molecule inhibitors of firefly luciferase (AID 1224835); further: nearly all actives have a fitted effect of over 25% in size; further: potency means the concentration at half of the fitted maximal effect; on activity change, negative = inhibition: series mostly up to about 120 µM
Sequence of Luciferin 4-monooxygenase (Photinus pyralis) (P08659 whole entry, looked up): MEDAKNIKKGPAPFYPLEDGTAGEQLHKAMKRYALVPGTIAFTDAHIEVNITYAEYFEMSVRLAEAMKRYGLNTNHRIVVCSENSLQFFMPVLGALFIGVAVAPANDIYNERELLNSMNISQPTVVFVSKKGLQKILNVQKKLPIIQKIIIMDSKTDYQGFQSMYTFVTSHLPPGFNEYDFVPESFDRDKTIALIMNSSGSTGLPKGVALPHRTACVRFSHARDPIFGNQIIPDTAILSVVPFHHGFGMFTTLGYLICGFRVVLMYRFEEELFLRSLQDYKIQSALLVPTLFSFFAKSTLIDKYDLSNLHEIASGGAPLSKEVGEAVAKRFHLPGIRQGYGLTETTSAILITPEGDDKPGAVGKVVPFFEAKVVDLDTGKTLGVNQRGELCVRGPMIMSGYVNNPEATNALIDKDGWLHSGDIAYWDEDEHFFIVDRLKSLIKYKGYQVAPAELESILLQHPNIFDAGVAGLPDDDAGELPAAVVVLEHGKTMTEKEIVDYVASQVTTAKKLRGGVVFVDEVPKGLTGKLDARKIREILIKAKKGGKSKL
Procedure, shortened: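 Quantitative HTS format; KM concentrations of both substrates. Purified P. pyralis FLuc activity quantified from luminescence images.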

[2] = qHTS assay to identify small molecule agonists of the constitutive androstane receptor (CAR) signaling pathway - cell viability counter screen (AID 1224836); further: series mostly up to about 92 µM; nearly all actives have a fitted effect of over 45% in size
Procedure, shortened: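 Viability read-out: CellTiter-Fluor fluorescence after 23 h compound exposure at 37 C/5% CO2 in double-stable HepG2-CYP2B6-hCAR cells, with PK11195 present at 0.75 uM final; compounds tested in 15-point titration.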

[3] = qHTS assay to identify small molecule antagonists of the constitutive androstane receptor (CAR) signaling pathway - cell viability counter screen (AID 1224837); further: series mostly up to about 92 µM; nearly all actives have a fitted effect of over 45% in size
Procedure, shortened: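 Fluorescence from CellTiter-Fluor served as the viability signal. Human hepatoma HepG2 cells stably bearing hCAR and CYP2B6-2.2kb received compound plus CITCO (50 nM final) for 23 hr.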

[4] = target: Nuclear receptor subfamily 1 group I member 3 (Homo sapiens) (UniProt Q14994); experiment: qHTS assay to identify small molecule antagonists of the constitutive androstane receptor (CAR) signaling pathway (AID 1224838);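 further: HepG2 cells stably expressing hCAR with CYP2B6 luciferase reporter stimulated by CITCO; nearly all actives have a fitted effect of over 40% in size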
Sequence of Nuclear receptor subfamily 1 group I member 3 (Homo sapiens) (Q14994 whole entry, looked up): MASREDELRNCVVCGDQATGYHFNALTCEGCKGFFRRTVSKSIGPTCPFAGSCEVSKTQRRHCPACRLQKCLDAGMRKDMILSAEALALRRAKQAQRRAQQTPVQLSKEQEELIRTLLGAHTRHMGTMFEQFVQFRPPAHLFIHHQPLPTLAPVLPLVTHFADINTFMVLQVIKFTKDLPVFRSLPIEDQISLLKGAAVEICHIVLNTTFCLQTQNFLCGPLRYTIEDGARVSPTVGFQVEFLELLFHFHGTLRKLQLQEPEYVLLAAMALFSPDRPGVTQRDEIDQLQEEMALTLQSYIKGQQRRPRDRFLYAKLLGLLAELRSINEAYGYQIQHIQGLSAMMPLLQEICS
Procedure, shortened: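 Quantitative HTS in double-stable HepG2-CYP2B6-hCAR cells. After 4 h plating, cells get compound (15 concentrations) and CITCO at 50 nM final, incubate 24 h at 37 C, then ONE-Glo luminescence is read.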

[5] = target: Nuclear receptor subfamily 1 group I member 3 (Homo sapiens) (UniProt Q14994); experiment: qHTS assay to identify small molecule agonists of the constitutive androstane receptor (CAR) signaling pathway (AID 1224839); further: nearly all actives have a fitted effect of over 15% in size; further: potency means the concentration at half of the fitted maximal effect;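 on activation: HepG2 cells stably carrying human CAR and a CYP2B6 luciferase reporter; series mostly up to about 92 µM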
Procedure, shortened: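 Luminescence read-out (ONE-Glo, 30 min, room temperature) from double-stable HepG2-CYP2B6-hCAR cells exposed 24 h to 15-point compound series in presence of 0.75 uM PK11195 final.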

[6] = qHTS assay to identify small molecule antagonists of the estrogen related receptor signaling pathway with the pleiotropic PPARgamma coactivator (PGC) from Tox21 10K library - cell viability counter screen (AID 1224840; active means well fitted cell-killing curve with a large enough effect in the repeat runs, not every such curve was filed as active; further: nearly all actives have a fitted effect of over 40% in size)
Procedure, shortened: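 Compounds in DMSO, alongside positive and negative controls, were pinned onto PGC/ERR cells (2,000 per well). Exposure lasted 17.5 hours at 37 C, followed by a 30-minute CellTiter-Fluor incubation and fluorescence reading.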

[7] = target: Thyrotropin receptor (Homo sapiens) (UniProt P16473); experiment: qHTS assay to identify small molecule agonists of the thyroid stimulating hormone receptor (TSHR) signaling pathway (AID 1224843; calls by dose curve; further: nearly all actives have a fitted effect of over 45% in size)
Sequence of Thyrotropin receptor (Homo sapiens) (P16473 whole entry, looked up): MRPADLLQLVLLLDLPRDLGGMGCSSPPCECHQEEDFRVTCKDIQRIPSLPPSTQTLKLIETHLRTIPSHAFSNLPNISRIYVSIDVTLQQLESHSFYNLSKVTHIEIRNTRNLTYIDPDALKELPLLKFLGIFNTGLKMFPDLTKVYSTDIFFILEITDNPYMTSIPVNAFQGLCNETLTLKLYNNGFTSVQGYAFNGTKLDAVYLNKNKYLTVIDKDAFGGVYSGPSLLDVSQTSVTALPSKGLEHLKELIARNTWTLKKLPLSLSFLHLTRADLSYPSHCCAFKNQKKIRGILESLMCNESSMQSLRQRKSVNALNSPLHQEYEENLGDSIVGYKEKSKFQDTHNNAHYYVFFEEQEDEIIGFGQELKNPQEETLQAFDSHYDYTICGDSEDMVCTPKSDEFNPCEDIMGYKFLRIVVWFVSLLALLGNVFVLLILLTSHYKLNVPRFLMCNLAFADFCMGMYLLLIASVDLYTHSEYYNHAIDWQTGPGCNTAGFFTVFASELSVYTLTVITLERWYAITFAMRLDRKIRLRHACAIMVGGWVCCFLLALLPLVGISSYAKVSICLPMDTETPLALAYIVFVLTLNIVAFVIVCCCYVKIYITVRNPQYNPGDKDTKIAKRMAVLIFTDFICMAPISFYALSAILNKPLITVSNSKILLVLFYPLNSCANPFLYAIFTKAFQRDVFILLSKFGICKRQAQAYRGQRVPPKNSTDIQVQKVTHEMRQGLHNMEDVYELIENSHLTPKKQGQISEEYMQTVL
Procedure, shortened: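 Cell line HEK293 with TSHR; density 800/well. Exposure 30 min RT. Readout HTRF cAMP (cAMP-d2/anti-cAMP-cryptate), 1 h RT before reading.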

[8] = qHTS assay to identify small molecule agonists of the hypoxia (HIF-1) signaling pathway - cell viability counter screen (AID 1224844; calls by dose curve; further: nearly all actives have a fitted effect of over 50% in size)
Procedure, shortened: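 Luminescent ATP content (CellTiter-Glo, 30 min, room temperature) served as the viability measure in HRE-bla ME-180 cells exposed to compounds for 17 hrs in low-serum medium (0.5% dialyzed FBS).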

[9] = qHTS assay to identify small molecule antagonists of the estrogen related receptor signaling pathway with the pleiotropic PPARgamma coactivator (PGC) from Tox21 10K library (AID 1224841; call rule not given here; further: series mostly up to about 92 µM; actives are mostly falling curves and most rising ones were filed inactive; nearly all actives have a fitted effect of over 50% in size)
Procedure, shortened: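 Compound exposure ran 18 hours at 37 C in PGC/ERR cells (2,000/well) that had first rested 6 hours in a 37 C/5% CO2 incubator. Luciferase activity was then detected with One-Glo after a 30-minute room-temperature step.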

[10] = qHTS assay to identify small molecule agonists of the estrogen related receptor signaling pathway with the pleiotropic PPARgamma coactivator (PGC) from Tox21 10K library (AID 1224842); further: nearly all actives have a fitted effect of over 15% in size
Procedure, shortened: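 PGC/ERR reporter cells (NTP line) were seeded 2,000 per well, rested 6 h at 37 C/5% CO2, then pin-dosed with compounds in DMSO for 18 h at 37 C; luciferase read by One-Glo luminescence after 30 min at room temperature.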
On the % scale 0 is the no-effect control and ±100 the full control effect.

C[N+]1(C)CCC(OC(=O)C(O)(c2ccccc2)C2CCCC2)C1 (stereo unspecified)
inactive: Potency [1] | Potency [2] | Potency [3] | Potency [4] | Potency [5] | Potency [6] | Potency [7] | Potency [8]

CCCCCCCCCCO[C@@H]1O[C@H](CO)[C@@H](O)[C@H](O)[C@H]1O
inactive: Potency [1] | Potency [2] | Potency [3] | Potency [4] | Potency [5] | Potency [6] | Potency [8]

Nc1cccc([N+](=O)[O-])c1
inactive: Potency [1] | Potency [2] | Potency [3] | Potency [4] | Potency [6] | Potency [9] | Potency [10] | Potency [8]

C[C@@H]1C[C@H]2O[C@@]3(O[C@@H]2C(C)(C)O)[C@H](O)[C@@]2(C)[C@@H]4CC[C@H]5C(C)(C)[C@@H](O[C@@H]6OC[C@@H](O)[C@H](O)[C@H]6O)CC[C@@]56C[C@@]46CC[C@]2(C)[C@@H]13
inactive: Potency [1] | Potency [2] | Potency [3] | Potency [4] | Potency [6] | Potency [9] | Potency [10] | Potency [7] | Potency [8]

CC(C)(COC(=O)c1ccccc1)COC(=O)c1ccccc1
inactive: Potency [1] | Potency [2] | Potency [3] | Potency [4] | Potency [5] | Potency [6] | Potency [8]

O=C(Nc1ccccc1)c1ccccc1O
active: Potency [1] 15.9 µM | Potency [5] 27.3 µM
inactive: Potency [2] | Potency [3] | Potency [4] | Potency [10] | Potency [8]

COS(=O)(=O)C(F)(F)F
inactive: Potency [1] | Potency [2] | Potency [3] | Potency [4] | Potency [5] | Potency [6] | Potency [7] | Potency [8]

Brc1c2ccccc2c(Br)c2ccccc12
inactive: activity change, negative = inhibition [1] 2.43% [at 10.5 µM] | viability change, negative = cytotoxic [2] 3.16% [at 8.39 µM] | activity change, negative = cytotoxicity [3] 6.42% [at 8.39 µM] | activity, negative = inhibition [4] 22.1% [at 8.39 µM] | viability change, negative = cytotoxic [6] 6.16% [at 8.39 µM] | activity, negative = inhibition [9] 52.5% [at 8.39 µM] | activation [10] 2.94% [at 8.39 µM] | activation [7] -2.14% [at 8.39 µM] | activity change, negative = cytotoxicity [8] -13.7% [at 6.97 µM]

O=C(OCCCCCCOC(=O)c1ccccc1)c1ccccc1
inactive: Potency [1] | Potency [2] | Potency [3] | Potency [4] | Potency [6] | Potency [9] | Potency [10] | Potency [8]

COc1cc2nc(Cl)nc(N)c2cc1OC
inactive: Potency [1] | Potency [2] | Potency [3] | Potency [4] | Potency [5] | Potency [6] | Potency [8]

c1ccc(CNCCNCc2ccccc2)cc1
inactive: Potency [1] | Potency [2] | Potency [3] | Potency [4] | Potency [5] | Potency [6] | Potency [7] | Potency [8]

OC[C@H]1O[C@@H](OCCc2ccc(O)cc2)[C@H](O)[C@@H](O)[C@@H]1O
inactive: Potency [1] | Potency [2] | Potency [3] | Potency [4] | Potency [6] | Potency [9] | Potency [10] | Potency [8]

C[C@@H]1C[C@H]2[C@@H]3CCC4=CC(=O)C=C[C@]4(C)[C@@]3(F)[C@@H](O)C[C@]2(C)[C@@]1(O)C(=O)COC(=O)c1ccncc1
inactive: Potency [1] | Potency [2] | Potency [3] | Potency [4] | Potency [6] | Potency [7]

CCCn1cnc2c1c(=O)n(CCCCC(C)=O)c(=O)n2C
inactive: Potency [1] | Potency [2] | Potency [3] | Potency [4] | Potency [6] | Potency [9] | Potency [10] | Potency [7] | Potency [8]

CCCCCCCN
inactive: Potency [1] | Potency [2] | Potency [3] | Potency [4] | Potency [6] | Potency [7] | Potency [8]

O=C(O)C1(C(=O)Nc2ccc(Cl)cc2Cl)CC1
inactive: Potency [2] | Potency [3] | Potency [4] | Potency [6] | Potency [7] | Potency [8]
active: Potency [1] 6.33 µM

COc1cccc(N(C)C(=S)Oc2ccc3c(c2)CCCC3)n1
inactive: Potency [1] | Potency [2] | Potency [3] | Potency [4] | Potency [5] | Potency [6] | Potency [8]

C=C1[C@H]2CC[C@@H]3[C@H]2C(C)(C)CCC[C@]13C
inactive: Potency [1] | Potency [2] | Potency [3] | Potency [4] | Potency [5] | Potency [6] | Potency [8]

C=CC1CC2C=CC1C2 (stereo unspecified)
inactive: Potency [1] | Potency [2] | Potency [3] | Potency [4] | Potency [5] | Potency [6] | Potency [8]

O=C(O)C1(C(=O)O)CCC1.[NH2-].[NH2-].[Pt+2]
inactive: Potency [1] | Potency [2] | Potency [3] | Potency [4] | Potency [6] | Potency [7] | Potency [8]

CC(C)(CO)[N+](=O)[O-]
inactive: Potency [1] | Potency [2] | Potency [3] | Potency [4] | Potency [5] | Potency [6] | Potency [8]

CC1=CC=C(C(C)C)CC1
inactive: Potency [1] | Potency [2] | Potency [3] | Potency [4] | Potency [5] | Potency [6] | Potency [8]

NCC(=O)O
inactive: activity change, negative = inhibition [1] -0.476% [at 23.6 µM] | viability change, negative = cytotoxic [2] -11.9% [at 19 µM] | activity change, negative = cytotoxicity [3] -8.8% [at 19 µM] | activity, negative = inhibition [4] -5.57% [at 19 µM] | viability change, negative = cytotoxic [6] 0.187% [at 19 µM] | activation [7] -1.56% [at 19 µM] | activity change, negative = cytotoxicity [8] 0.428% [at 15.8 µM]

C/C=C(/C(=C/C)c1ccc(OC(C)=O)cc1)c1ccc(OC(C)=O)cc1
inactive: Potency [1] | Potency [2] | Potency [3] | Potency [6] | Potency [7] | Potency [8]

CCOC(=O)COC(=O)c1cc(Oc2ccc(C(F)(F)F)cc2Cl)ccc1[N+](=O)[O-]
inactive: Potency [1] | Potency [2] | Potency [3] | Potency [4] | Potency [6] | Potency [8]

CCOC(=O)c1cccnc1
inactive: Potency [1] | Potency [2] | Potency [3] | Potency [4] | Potency [6] | Potency [7] | Potency [8]

From PubChem BioAssay (Tox21)
